A selection: hits, their analogues and other compounds. The true share with any hit is near 3.9%.
Wnt act: Wnt/beta-catenin pathway activators, primary screen, cell-based, plate reader, single point. Wnt/beta-catenin reporter cell assay, activator. activation, % at 9.35 µM. hit rate 1.2% among 300,000. AID 743398, 2014; in the data active means activation above about 30%, passing the limit was not always enough;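 further: 0% = neutral control wells and 100% = positive control wells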
HSF1 activator: HSF-1 activators, primary screen, NIH3T3-HGL cells, MG132 stress, luminescence, single point; NIH3T3-HGL HSF-1 luciferase reporter, 8 h; 100% = twice DMSO control signal; AID 504408, 2011; activation, % at 9 µM; hit rate 1.7% among 300,000;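 active means mean replicate activation of at least 50% with a set share of replicates each reaching 50%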;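 further: 0% = median of the neutral control wells and 100% = twice that signal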
HSF1 inhib: HSF1 inhibitors in luciferase reporter cells, primary screen, cell-based, NIH3T3, luminescence; NIH3T3-HGL HSE-luciferase, MG132-induced, luminescence 8 h; stronger effect = lower value; hit rate 0.77% among 300,000; activity change, negative = inhibition, % at 7.5 µM (by protocol);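 active means more than half of replicate wells show activity change below -50%, luminescence cut by over half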;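 further: luciferase reports HSF-1 transcriptional activity via heat shock element; 0% = median of DMSO wells and -100% = zero luminescence signal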
MITF TRPM1 HTS: activators of MITF-driven TRPM1 promoter reporter, primary screen, cell-based, SK-MEL-5, luciferase, single point. SK-MEL-5 TRPM1-promoter luciferase, 24 h; % of positive control, neutral wells = 0. activation, % at 12.5 µM. hit rate 0.75% among 300,000. AID 588334, 2011;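 active means mean activation of at least 80% with every replicate also reaching 80%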;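 further: 0% = neutral control wells and 100% = parthenolide positive control wells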
esBAF inh: Bmi1 luciferase reporter increase in mESCs, primary screen, esBAF inhibitor project, mouse ES cells, Bmi1 luciferase knock-in, single point; 24 h; 100% = twice the neutral-well signal; reporter increase, % at 12.5 µM; hit rate 2% among 350,000; AID 602393, 2012; in the data active means activation above about 40%;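 further: 0% = median of the plate's neutral control wells and 100% = double that signal; a rise in the Bmi1 reporter signal indicates esBAF inhibition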
* hit, by the source's call.

C/C(=N/OCc1ccc(Br)cc1)c1ccccn1 was read as Wnt act 18, HSF1 activator 84*, HSF1 inhib 22, MITF TRPM1 HTS 117* and esBAF inh 6.
Screening CC(C)C#Cc1cnc2c(c1)C(=O)N([C@H](C)CO)C[C@H](C)[C@H](CN(C)Cc1ccc3c(c1)OCO3)O2 returned esBAF inh -5.
For COc1cc(C#Cc2ccc3cc(CCO)oc(=O)c3c2)cc(OC)c1 the results were Wnt act 38*, MITF TRPM1 HTS 144* and esBAF inh 58*.
Fc1cccc(Cl)c1Cn1nnc2c(NCc3ccccn3)ncnc21 was read as Wnt act -8, HSF1 activator 1, HSF1 inhib 6 and MITF TRPM1 HTS -17.
`COc1cccc(S(=O)(=O)N2C[C@@H](O)COC[C@@H]3O[C@@H](CC(=O)N4CCN(C)CC4)CC[C@H]32)c1` gave esBAF inh -6.
Screening CN(CC(=O)Nc1cccc(F)c1)CC(=O)Nc1cccc(S(=O)(=O)N2CCCCCC2)c1 returned Wnt act 3, HSF1 activator 38, HSF1 inhib 15 and MITF TRPM1 HTS -7.
Screening Cc1ccc(Nc2c(-c3ccc(C)o3)nc3ncccn23)cc1 returned Wnt act 13, HSF1 activator -15, HSF1 inhib 3, MITF TRPM1 HTS 29 and esBAF inh 37.
For O=C(Nc1ncc(Cc2cccc(C(F)(F)F)c2)s1)c1ccc(-c2cccc([N+](=O)[O-])c2)o1 the results were Wnt act -1, HSF1 activator -5, HSF1 inhib -10 and MITF TRPM1 HTS 0.
For Nc1c(-c2ccc(Cl)cc2)cnc2c(-c3ccc(F)cc3)cnn12 the results were Wnt act 46*, HSF1 activator 7, HSF1 inhib 4, MITF TRPM1 HTS 111* and esBAF inh inconclusive.
`COc1cc(C)ccc1OCc1cc(C(=O)NCCN2CCOCC2)no1` gave Wnt act 26, HSF1 activator 22, HSF1 inhib 18, MITF TRPM1 HTS 107* and esBAF inh 63*.
For COc1ccc(-c2cc(=O)c3c(C)cc(O)cc3o2)cc1 the results were Wnt act 67* and MITF TRPM1 HTS 75.
Cc1n[nH]c(=S)n1/N=C/c1ccccc1OCc1ccc(Cl)cc1 was read as HSF1 activator 40, HSF1 inhib 23, MITF TRPM1 HTS 58 and esBAF inh 52*.
C[C@H](CO)N1C[C@H](C)[C@H](CN(C)C(=O)Nc2ccc3c(c2)OCO3)Oc2ccc(NS(=O)(=O)c3ccc(F)cc3)cc2CC1=O was read as esBAF inh 2.
Screening C=C1CC2(OC1=O)c1ccccc1CCc1ccccc12 returned Wnt act -23, HSF1 activator 60*, HSF1 inhib 60* and MITF TRPM1 HTS -107.
Screening COc1ccc(NCc2nnc(SCC(=O)Nc3cccc(C)c3)o2)cc1 returned Wnt act 22, HSF1 activator -61, HSF1 inhib -54* and esBAF inh 19.
O=C(CN1C(=O)c2ccccc2S1(=O)=O)Nc1ccccc1 was read as Wnt act -3, HSF1 activator -74, HSF1 inhib -65*, MITF TRPM1 HTS 3 and esBAF inh -44.
O=C(NCc1cccc2ccccc12)c1cccs1 was read as Wnt act 22, MITF TRPM1 HTS 51 and esBAF inh 55*.
CNC(=S)N1N=C(c2ccc(C)cc2)CC1c1ccc(Br)cc1 (stereo unspecified) was read as HSF1 activator 18, HSF1 inhib 6, MITF TRPM1 HTS 22 and esBAF inh 16.
Screening O=C(OCC(=O)c1ccc[nH]1)c1ccc(C(F)(F)F)cc1 returned Wnt act -7, MITF TRPM1 HTS 13 and esBAF inh -1.
Screening O=C(Nc1ccc(N2CCOCC2)c(Cl)c1)c1ccc(F)cc1 returned Wnt act 16, HSF1 activator -3, HSF1 inhib 0, MITF TRPM1 HTS 122* and esBAF inh inconclusive.
For O=c1c2ccccc2nnn1CSc1ccc2ccccc2n1 the results were HSF1 activator inconclusive, HSF1 inhib 15 and MITF TRPM1 HTS 15.
`Cc1nonc1NC(=O)CSc1nc(CCC2CCCC2)nc2ccccc12` gave Wnt act -2, HSF1 activator 8, HSF1 inhib 10, MITF TRPM1 HTS 7 and esBAF inh -4.
COc1cc(/C=N/Nc2ccccc2)ccc1OC(=O)c1cccs1 was read as Wnt act 4.
Screening CCc1ccc(N=c2c([N+](=O)[O-])nn(-c3ccc4c(c3)OCCO4)n2O)cc1 returned Wnt act -5, HSF1 activator -12, HSF1 inhib -3 and MITF TRPM1 HTS -6.
Screening O=c1oc(-c2cccs2)nc2scc(-c3cccs3)c12 returned Wnt act 11, HSF1 activator 6, HSF1 inhib 4 and esBAF inh 64*.
Screening C[C@@H]1CN([C@H](C)CO)C(=O)c2cc(NS(=O)(=O)c3cn(C)cn3)ccc2O[C@@H](C)CCCCO[C@@H]1CN(C)CC1CC1 returned esBAF inh 0.
C[C@H](CO)N1C[C@H](C)[C@H](CN(C)S(=O)(=O)c2cccs2)OCCCC[C@H](C)Oc2ccc(NC(=O)Nc3ccc(C(F)(F)F)cc3)cc2C1=O was read as esBAF inh 1.
Cc1ccccc1S(=O)(=O)/N=C(/Nc1nc2ccccc2s1)c1ccccc1 was read as Wnt act 53*, MITF TRPM1 HTS 98* and esBAF inh 62*.
Cc1ccc(-n2nc3c(n2)/C(=N/O)CC/C3=N\O)cc1 was read as Wnt act 43*, HSF1 activator 34, HSF1 inhib 20, MITF TRPM1 HTS 25 and esBAF inh 21.
COc1ccc(-c2nc(-c3ccncc3)no2)cc1 was read as Wnt act 28, HSF1 activator 54*, HSF1 inhib 27, MITF TRPM1 HTS 60 and esBAF inh -12.
CCNC(=O)C[C@H]1CC[C@@H](NS(=O)(=O)c2ccc(C)cc2)[C@H](CO)O1 was read as esBAF inh 1.
For CC(C)NC(=O)Nc1ccc2c(c1)CC(=O)N([C@@H](C)CO)C[C@H](C)[C@H](CN(C)Cc1ccc(-c3ccccc3)cc1)O2 the results were esBAF inh -3.
`C[C@H]1CN([C@@H](C)CO)S(=O)(=O)c2ccc(-c3ccc(C#N)cc3)cc2O[C@H]1CN(C)C(=O)Nc1cc(F)ccc1F` gave esBAF inh 7.
COc1ccc(Oc2nccc(-c3ccc(F)cc3)c2C#N)cc1 was read as HSF1 activator 13, HSF1 inhib 24, MITF TRPM1 HTS 34 and esBAF inh 36.
Screening CCC(=O)Nc1cccc(-c2nc3ccccc3o2)c1 returned Wnt act 17, HSF1 activator -34, HSF1 inhib -23, MITF TRPM1 HTS 16 and esBAF inh 60*.

Source: PubChem BioAssay (Broad Institute)
